IL-1B inflam inh: inhibitors of inflammasome signaling (IL-1 beta secretion). activity change, % at 57.5 µM. THP-1 LPS/ATP IL-1B secretion, AlphaLISA, 16 h; active compounds read low. hit rate 4.7% among 360,000; in the data active = activity change below about -50%; inconclusive = mostly about -30% to -49%
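Secreted IL-1B measured by AlphaLISA bead assay after 16 h compound exposure of THP-1 cells; compounds (final up to 57.5 uM) added 1 h before LPS (250 ng/mL) and ATP (1.25 mM) stimulation; lower signal means less secretion.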
HT1080 IDH1KD tx: HT-1080 IDH1 knockdown cell toxicity (counter line); AID 686971; HT-1080 IDH1 knockdown viability, ATP luminescence, 48 h; hit rate 2% among 360,000; Potency, µM (doses to about 46.1 µM), for the others: at the highest dose activity, negative = toxicity, usual class: cytotoxic;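 note: potency is the fitted concentration of half-maximal effect; 0% = DMSO wells and -100% = cell-free medium wells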
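% activity derives from luminescence (CellTiter-Glo), normalised to DMSO and no-cell wells. HT-1080-IDH1KD cells, 750/well, had 48 h compound exposure at 37 °C.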
HT1080NT lethal: kills 2HG-producing HT-1080-NT fibrosarcoma cells. hit rate 1.6% among 360,000. Potency, µM (doses to about 46.1 µM), inactives show top-dose activity, negative = less viability, actives largely listed as cytotoxic. HT-1080-NT fibrosarcoma viability, CellTiter-Glo ATP luminescence, 48 h;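 note: NT is the 2HG producing partner of a matched IDH1 knockdown line; potency is the fitted concentration of half-maximal effect; 0% = DMSO-treated cells and -100% = media-only wells without cells; nearly all actives have a fitted effect of over 55% in size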
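Viability of the 2HG-overproducing fibrosarcoma line after 48 hours of compound exposure at 37 degrees C was determined by luminescence with CellTiter-Glo, and concentration-effect curves were then fitted and categorized.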
TDP1 cell CPT: DT40-hTDP1 cell growth loss with CPT; chicken DT40 Tdp1-/-;hTDP1 cells + 20 nM CPT, ATP luminescence, 48 h; Potency, µM (top dose mostly 46.2 µM), for inactives: top-dose activity change, negative = growth inhibition, usual class: inhibitors; hit rate 12% among 420,000; AID 686979; note: potency is the fitted concentration of half-maximal effect; nearly all actives have a fitted effect of over 55% in size
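Chicken DT40 Tdp1-/- cells complemented with human TDP1, 400 cells/well, exposed to compounds plus 20 nM camptothecin for at least 48 h at 37 C; viability read as ATP content by CellTiter-Glo luminescence.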
DT40 TDP1 no CPT: qHTS for Inhibitors of human tyrosyl-DNA phosphodiesterase 1 (TDP1): qHTS in cells in absence of CPT | DT40 Tdp1-/- hTDP1 cells, no CPT, ATP luminescence, 48 h | hit rate 15% among 420,000 | AID 686978, 2013 | Potency, µM (titrated, usually from 46.2 µM), inactives show at the highest dose activity change, negative = growth inhibition, actives largely listed as inhibitors; note: potency is the fitted concentration of half-maximal effect; nearly all actives have a fitted effect of over 55% in size
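Chicken DT40 Tdp1-/- cells stably complemented with human TDP1 were seeded at 400 cells/well with DMSO in place of 20 nM camptothecin. After compound pinning, cells grew at least 48 hr at 37 °C; viability read by CellTiter-Glo luminescence.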
12-LOX inh: inhibitors of human 12S-lipoxygenase ALOX12. AID 1671190. hit rate 1.1% among 580,000. Potency, µM (doses to about 108 µM), inactives show at the top dose activity change, negative = inhibition, most hits filed as inhibitors. purified 12hLO, xylenol orange hydroperoxide absorbance; note: potency is the fitted concentration of half-maximal effect
Target sequence (P18054 whole entry, looked up): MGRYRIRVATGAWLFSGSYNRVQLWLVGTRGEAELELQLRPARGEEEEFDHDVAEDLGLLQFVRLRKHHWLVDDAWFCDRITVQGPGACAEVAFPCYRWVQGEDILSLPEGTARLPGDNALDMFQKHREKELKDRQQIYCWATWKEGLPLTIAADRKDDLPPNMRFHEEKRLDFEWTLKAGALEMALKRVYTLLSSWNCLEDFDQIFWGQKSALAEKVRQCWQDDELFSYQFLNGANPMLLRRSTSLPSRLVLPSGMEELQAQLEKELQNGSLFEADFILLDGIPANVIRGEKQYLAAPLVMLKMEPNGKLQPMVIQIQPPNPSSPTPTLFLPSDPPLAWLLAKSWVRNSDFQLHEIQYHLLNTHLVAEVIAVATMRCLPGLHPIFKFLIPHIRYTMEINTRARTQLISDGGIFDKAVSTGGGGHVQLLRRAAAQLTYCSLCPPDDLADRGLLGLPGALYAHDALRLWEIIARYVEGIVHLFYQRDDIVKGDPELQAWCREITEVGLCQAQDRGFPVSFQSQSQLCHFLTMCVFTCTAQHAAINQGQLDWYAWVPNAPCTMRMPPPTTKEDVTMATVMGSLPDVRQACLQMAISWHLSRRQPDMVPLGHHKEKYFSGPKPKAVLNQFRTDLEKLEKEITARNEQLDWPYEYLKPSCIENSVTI
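Hydroperoxide product was detected by ferrous iron/xylenol orange as the 573 to 405 nm absorbance ratio. Arachidonic acid at 40 uM (final) was turned over for 30 min at room temperature by 150 nM human 12hLO, pH 7.0 Hepes buffer, after 15 min compound preincubation.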
Numbers without * were called inactive; ? = inconclusive; . = no result shown; ! = not confirmed by another sample; [ ] = remark or other dose. This excerpt belongs to a sample that is enriched for hits. Unless noted, calls come from the whole dose curve; as a rule, active = well fitted curve in the direction sought with a large enough effect; inconclusive = small, poorly fitted or top-dose-only effect, or another doubt; inactive = no such curve, though single readings can be large; an effect the other way counts as inactive or inconclusive. Unless noted, % is set by controls: 0 for no effect and ±100 for the full control effect.

SMILES	IL-1B inflam inh	HT1080 IDH1KD tx	HT1080NT lethal	TDP1 cell CPT	DT40 TDP1 no CPT	12-LOX inh
CCOc1ccc(-c2cn3c(n2)sc2cc(C(=O)NCCCN(CC)CC)ccc23)cc1	.	.	.	0.73µM*	0.82µM*	?
Cc1ccc(/C=C/c2ccc(N(C)C)cc2)[n+](C)c1	-2	?	-30%	0.52µM*	0.41µM*	?
Cc1cc(C)cc(NC(=O)CCc2c(C)nc3c(c2C)c(=O)n(C)c(=O)n3C)c1	.	.	.	?	16µM*	-18%
COC(=O)CN1C(C)=Nc2ccc(C)cc2C1c1ccccc1 (stereo not drawn)	-53*	2%	-4%	2%	-24%	-15%
O=C(c1ccc(-n2c(SCc3cccc(F)c3)nc3ccccc3c2=O)cc1)N1CCOCC1	-20	-23%	-20%	?	?	2%
CCN1CCN(c2ccc(NC(=O)COc3ccccc3Cl)cc2)CC1	-17	-8%	-8%	?	18µM*	0%
O=C(NCC1CCCO1)c1ccc(NS(=O)(=O)c2ccc3[nH]c(=O)[nH]c3c2)cc1 (stereo not drawn)	.	.	.	.	.	-4%
Cc1noc2ncnc(Sc3c(Cl)cccc3Cl)c12	-115*	?	?	18µM*	16µM*	27%
COc1cc2ncnc(NCCCN3CCOCC3)c2cc1OC	-2	0%	9%	6%	4%	?
COc1ccc(CCN(C)CCc2ccc(OC)c(OC)c2)cc1OC	0	-4%	1%	?	-19%	5%
O=C(N/N=C/c1ccccn1)c1ccc(Cl)cc1	-101*	?	-21%	12µM*	12µM*	485%
CC1Cc2ccccc2N1C(=O)CSc1nnc2c(n1)[nH]c1ccccc12 (stereo not drawn)	26	-29%	?	?	21µM*	-1%
COCCNC(=O)C[C@@H]1c2nc(NC(=O)CC(C)(C)C)sc2C[C@@H]2[C@](C)(CO)[C@H](O)CC[C@]21C	.	.	.	.	.	0%
CC1=NN(C(=O)c2ccc(Cn3nc(C)cc3C)o2)C(O)(C(F)(F)F)C1 (stereo not drawn)	-5	6.3µM*	7.1µM*	1.3µM*	2.5µM*	11%
CCCCC(CC)CNC(=O)N1CCN(c2ncc(C(F)(F)F)cc2Cl)CC1 (stereo not drawn)	.	.	.	.	.	-7%
CC(=O)Nc1ccc(NC2=C(Cl)C(=O)c3ccccc3C2=O)cc1	-98*	2.9µM*	4.6µM*	?	?	-1%
COC1C(=O)N(c2cccc(F)c2)C12CCN(S(=O)(=O)Cc1ccccc1F)CC2 (stereo not drawn)	.	.	.	.	.	19%
Cc1cc(C(=O)NNC(=O)CCCOc2ccccc2)c(C)o1	12	0%	4%	8%	1%	3%
Cc1ccc(NC(=S)NC(=O)/C=C/c2ccco2)c(O)c1	-9	-16%	4%	-11%	?	?
CC(=O)N/C(=C\c1ccccc1)C(=O)NCC(=O)O	18	7%	-1%	3%	5%	10%
COc1ccc(Nc2cc3n(c(=O)n2)CCc2cc(OC)c(OC)cc2-3)cc1	-27	-9%	-3%	-2%	?	?
CC(=O)Nc1ccc(S(=O)(=O)NCC(=O)OCC(=O)c2cc(C)n(-c3ccc4c(c3)OCO4)c2C)cc1	32	1%	0%	-12%	8.2µM*	-17%
COCCCNc1oc(-c2ccc(S(=O)(=O)N3CCC(C)CC3)cc2)nc1C#N	.	.	.	.	.	21%
Cc1ccccc1C(=O)N1CCN(C(c2ccccc2)c2ccccc2)CC1	-29	-20%	-13%	?	23µM*	?
O=C(CSc1nc2ccccc2s1)Nc1ccc(Cl)c(S(=O)(=O)N2CCOCC2)c1	29	-2%	-16%	23µM*	?	-18%
SMILES	IL-1B inflam inh	HT1080 IDH1KD tx	HT1080NT lethal	TDP1 cell CPT	DT40 TDP1 no CPT	12-LOX inh
COC(=O)c1ccc(N2C(=O)Cc3cc(OC)c(OC)cc3C2c2ccc(F)cc2)cc1 (stereo not drawn)	.	.	.	15µM*	?	-9%
O=C(CS(=O)(=O)c1nc(-c2ccc(Cl)cc2)cn1-c1ccccc1)Nc1cccc(Cl)c1	.	.	.	23µM*	?	-20%
CCN(c1ccccc1)S(=O)(=O)c1ccc2ccccc2c1	7	3%	-6%	-4%	-19%	?
O=C(c1ccc(OC(F)(F)F)cc1)N1CCC([C@@H]2CNC[C@H]2CO)CC1	.	.	.	.	.	37%
OCCC1CN(Cc2cn[nH]c2-c2ccc(F)cc2)CCN1Cc1cccs1 (stereo not drawn)	.	.	.	.	.	20%
O=C(CCSc1nc(Cl)nc2nc[nH]c12)NCc1ccccc1Cl	.	.	.	.	.	13%
CCN1CCN(c2cc(SC(C)C)nc(-c3ccc(OC)cc3)n2)CC1	-82*	-19%	-18%	23µM*	?	?
COc1ccccc1-c1noc(CCC(=O)N2CCN(c3cc(C)ccc3C)CC2)n1	14	-1%	-5%	?	15µM*	-7%
CCCc1c(-c2ccc(F)cc2)ncn1Cc1ccccc1OC	-5	?	?	1.6µM*	2.1µM*	-75%
Cc1ccc(C(=O)N2CCC3(CC2)N=C(c2cccc(Br)c2)NO3)cc1F	.	.	.	.	.	-3%
CC#CCn1cc2c3c(cccc31)[C@H](CC(C)C)N[C@H](C(=O)N1CCN(C(C)=O)CC1)C2	.	.	.	.	.	40%[176 µM]
CCn1cc(C(=O)NCCCC(N)=O)c2ccccc21	.	.	.	.	.	-5%
COC(=O)c1ccccc1NC(=O)c1cc2c(-c3ccc(OC)c(OC)c3)nn(C)c2s1	.	.	.	-12%	-18%	-13%
Cc1cccc(NC(=O)CN(CC2CCCO2)C(=O)c2cc3ccccc3o2)c1C (stereo not drawn)	-10	8%	10%	?	?	7%
C=CCNCCCOc1ccc(C(C)(C)c2ccccc2)cc1	-89*	-7%	-6%	?	?	?
C=CCNC(=O)C(=O)Nc1ccc2c(c1)N(S(=O)(=O)c1cccs1)CCC2	11	?	-16%	?	23µM*	5%

Screens as filed in PubChem BioAssay.
